An excerpt weighted towards active compounds, which were near 2.5% of everything screened.
Cruzain Triton – cruzain (T. cruzi) inhibition with detergent; P25779; purified cruzain, Z-FR-AMC fluorescence, 0.01% Triton; Potency, µM, most hits filed as inhibitors; hit rate 0.43% among 200,000; AID 1478; also: nearly all actives have a fitted effect of over 40% in size
Target sequence (P25779 123-467 limits assumed): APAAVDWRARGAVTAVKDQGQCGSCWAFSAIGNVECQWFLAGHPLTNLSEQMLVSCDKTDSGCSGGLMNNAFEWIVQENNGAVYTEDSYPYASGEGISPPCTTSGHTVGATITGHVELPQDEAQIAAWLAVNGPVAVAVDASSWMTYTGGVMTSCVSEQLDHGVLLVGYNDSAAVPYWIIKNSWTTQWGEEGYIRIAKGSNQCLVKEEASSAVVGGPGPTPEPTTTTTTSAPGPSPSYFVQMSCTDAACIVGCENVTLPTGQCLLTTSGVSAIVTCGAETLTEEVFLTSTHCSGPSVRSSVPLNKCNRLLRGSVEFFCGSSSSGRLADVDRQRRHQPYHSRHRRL
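Cruzain (1.5 nM) preincubated 15 min at RT with compound in 100 mM sodium acetate pH 5.5, 5 mM DTT, 0.01% Triton X-100. Reaction started with 2 uM Z-FR-AMC; AMC fluorescence (ex 360/em 450 nm) change over 60 s gave rate.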
Cruzain inh noDet – blocks cruzain activity in detergent-free assay; Potency, µM, actives largely listed as inhibitors; P25779; purified cruzain, Z-FR-AMC fluorescence, no detergent; hit rate 2.3% among 200,000; also: nearly all actives have a fitted effect of over 40% in size
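Purified cruzain at 1.5 nM, pre-incubated 15 min with compound at room temperature in 100 mM sodium acetate pH 5.5, 5 mM DTT, 0.00005% Triton X-100. Reaction started with 2 uM Z-FR-AMC; AMC fluorescence increase over 60 s gives rate.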
Large screens that a line does not name were inactive. Calls follow the shape of the dose curve; as a rule, active = well fitted curve in the direction sought with a large enough effect; inconclusive = small, poorly fitted or top-dose-only effect, or another doubt; inactive = no such curve, though single readings can be large; an effect the other way counts as inactive or inconclusive.

Cc1cc(C)cc(-n2c(SCC(=O)Nc3ccccc3F)nc3c(oc4ccccc43)c2=O)c1	Cruzain inh noDet inconclusive
Cc1ccc2onc(CC(=O)N3CCN(c4cc(Cl)ccc4C)CC3)c2c1	none
OC1(C(O)(c2ccc(-c3ccccc3)cc2)c2ccc(-c3ccccc3)cc2)CCCCC1	none
CC1CCC(C(C)C)C(OC(=O)C2=C3c4ccccc4S(=O)(=O)N3CC2)C1 (stereo unspecified)	Cruzain Triton inconclusive, Cruzain inh noDet 31.6µM
CCOC(=O)COc1ccc(/C=C(\C#N)c2nc3ccc(C)cc3[nH]2)cc1OC	Cruzain inh noDet inconclusive
Fc1ccc(CSc2ccc3nnc(-c4cccs4)n3n2)cc1	Cruzain inh noDet inconclusive
Cc1nn2cc(-c3ccc(-c4ccccc4)cc3)nc2s1	Cruzain inh noDet 12.6µM
O=C(NC(=Nc1nc2ccccc2o1)NC(=O)c1ccccc1)c1ccccc1	Cruzain inh noDet 12.6µM
CCOC(=O)c1ccc(NC(=O)Nc2c[nH]c(=O)[nH]c2=O)cc1	none
O=C(CSc1ccccc1)N1CCc2c([nH]c3ccccc23)C1c1ccc(Cl)cc1 (stereo unspecified)	Cruzain inh noDet 12.6µM
COc1ccc(Cl)cc1NC(=O)c1cc2c(s1)-c1ccccc1OC2	none
COc1ccc(OC)c(NC(=O)CCc2c(C)nn(-c3ccc(N4CCCC4)nn3)c2C)c1	none
Cc1ccc(-c2n[nH]c3c2C(c2cccs2)N(c2ccc(Cl)cc2)C3=O)cc1 (stereo unspecified)	Cruzain inh noDet inconclusive
COc1ccccc1OCCn1c(COc2cc(C)ccc2C)nc2ccccc21	none
COc1ccc(-c2nnc(SCC(=O)N3CCN(c4ccccc4)CC3)o2)cc1OC	none
O=S(=O)(c1ccc(-c2csc(Nc3ccc(F)cc3)n2)cc1)N1CCCC1	Cruzain inh noDet inconclusive
CCCCc1nc(NCc2ccccc2)c(C#N)c2c1COC(C)(C)C2	Cruzain inh noDet 25µM
Cc1nc(C(=O)Nc2cc(Cl)ccc2Cl)nn1-c1cc(OC(C)C)c(Cl)cc1Cl	Cruzain inh noDet 25µM
Cc1oc2c(cc(NS(=O)(=O)c3ccc(F)cc3)c3ccccc32)c1C(=O)OCc1ccccc1	Cruzain inh noDet inconclusive
Cc1ccc(S(=O)(=O)Nc2cc3c(C(=O)OCc4ccccc4)c(C)oc3c3ccccc23)cc1	Cruzain inh noDet 7.9µM
CCOc1ccc(C2NC(=O)c3sc(=S)n(-c4ccccc4)c3N2)cc1 (stereo unspecified)	none
COc1ccc(C=Nc2cccc3c(=O)[nH][nH]c(=O)c23)c2ccccc12	Cruzain inh noDet 32µM
O=C(CNC(=O)c1ccc(F)cc1)OCc1cc(=O)n2ccsc2n1	none
CC1CCc2onc(C(=O)N3CCN(c4ccc(Cl)cc4)CC3)c2C1 (stereo unspecified)	none
COc1cc(NC(=O)c2cc(Cl)ccc2Cl)ccc1NC(=O)c1cc2ccccc2o1	Cruzain inh noDet 15.8µM
COc1ccc(C(Cl)=C(c2ccc(OC)cc2)c2ccc(OC)cc2)cc1	Cruzain inh noDet 20µM
COc1ccc(C)cc1NC(=O)C1CCN(S(=O)(=O)c2ccc3[nH]c4c(c3c2)CCCCC4)CC1	Cruzain inh noDet 15.8µM
O=C(Nc1ccc(F)cc1F)c1cc2ccc3cccnc3c2[nH]1	Cruzain inh noDet 25.1µM
CCC(=O)Nc1nnc(Sc2ccc(N(C)C)cc2)s1	none
CN(C)CCCO[C@H]1C([C@H](O)CO)O[C@@H]2OC(C)(C)O[C@@H]21 (stereo partly specified)	none
Cc1ccc(NC(=O)c2ccc(OC(=O)c3ccco3)cc2)cc1	none
CC1=C(C(=O)Nc2ccccc2)C(c2ccc(C(=O)O)cc2)n2nc(SCC(=O)c3ccc(C)cc3)nc2N1 (stereo unspecified)	none
CCOC(=O)CCc1c(C)c2ccc(OCc3nn[nH]n3)cc2oc1=O	none
O=C(Nc1cccc(Cl)c1)c1c(NC(=O)C(F)(F)F)sc2c1CCCC2	Cruzain Triton 25µM, Cruzain inh noDet inconclusive
N#Cc1c(NC(=S)NC(=O)c2ccccc2)sc2c1CCC2	none
O=C(O)c1ccc(NC(=O)c2cc3ccccc3o2)cc1	none
Cc1ccc(C)c(NC(=O)C2CCN(c3cc(C)nc4c(-c5ccc(Cl)cc5)c(C)nn34)CC2)c1	none
Cc1nc(-c2ccc(S(=O)(=O)N(C)Cc3ccccc3)cc2)co1	none
CC(=O)c1ccc(NC(=O)CSc2nccn2Cc2ccc3c(c2)OCO3)cc1	none
O=C(c1cccc(N2C(=O)C3CC=CCC3C2=O)c1)N1CCN(c2ccccc2)CC1 (stereo unspecified)	Cruzain Triton 22.4µM, Cruzain inh noDet 15.8µM
Cc1ccc2c(c1)-c1c(ssc1=S)C(C)(C)N2C(=O)CSC1=NCCS1	Cruzain inh noDet inconclusive
Cc1ccc(-c2c(C)cc3oc(=O)cc(-c4ccccc4)c3c2C)cc1	Cruzain inh noDet inconclusive
O=C(NCCN1C(=O)S/C(=C\c2ccc(Cl)cc2)C1=O)c1ccc(F)c(S(=O)(=O)N2CCOCC2)c1	Cruzain inh noDet inconclusive
COc1ccc2cc(-c3nc4ccc(C(=O)O)cc4[nH]3)c(=O)oc2c1	none
CC1CCN(c2nn3c(=O)c(C(=O)NCCc4ccccc4)cnc3s2)CC1	none
CC(C)C(c1nnnn1C1CCCCC1)N1CCc2ccccc21 (stereo unspecified)	none
O=C(NNC(=O)c1cc2cc3ccccc3nc2s1)c1cccc(Cl)c1	Cruzain Triton inconclusive, Cruzain inh noDet 25.1µM
N[C@@H](Cc1ccccc1)c1nnc(SCc2ccccc2Cl)o1	none
COc1ccc(NC(=O)c2oc3ccccc3c2NC(=O)c2cc3ccccc3o2)cc1	Cruzain inh noDet inconclusive
CCN(c1ccc(C)cc1C)S(=O)(=O)c1nnc(NC(=O)CC(C)C)s1	none
CC(=O)N1CCCc2ccc(NC(=O)c3ccc(C(F)(F)F)cc3)cc21	none
COc1ccc(-c2onc(C)c2C)cc1S(=O)(=O)Nc1ccc(OC(F)(F)F)cc1	none
Cc1ccc(-c2nnn(CC(=O)Nc3ccc4nn(-c5ccccc5)nc4c3)n2)o1	Cruzain inh noDet 10µM
CCCCC[C@H](O)/C=C/C=C\C=C\[C@@H](O)C/C=C\CCCC(=O)O	none
COc1ccc(-c2c(C)c3ccc(O)c(CN4CCCC4)c3oc2=O)cc1	none
N#Cc1c(NCCCO)nc(-c2ccco2)c2c1CCCC2	Cruzain Triton 16µM
CCOc1ccc(NC(=O)CSc2nc(-c3ccccc3)c3cc(OCC)ccc3n2)cc1	none
O=C(Nc1nnc(SCc2ccc(F)cc2)s1)c1ccco1	none
Cc1ccc2nc(/C(C#N)=C/c3ccc(-c4ccc(F)cc4F)o3)[nH]c2c1	Cruzain inh noDet 10µM
CCCn1nc([N+](=O)[O-])c(C(C#N)c2nc3ccccc3o2)c(Cl)c1=O (stereo unspecified)	none
Cc1nc(NC(=O)/C=C/c2ccccc2)sc1C(=O)Nc1ccccc1	none
Cc1nn(C)c2c1c(-c1ccccc1)cc(=O)n2Cc1ccc(F)cc1	none
COc1ccc(C(=O)c2sc(Nc3cccc(OC)c3)c(C(=O)Nc3cccc(C)c3C)c2N)cc1	Cruzain inh noDet 6.3µM
O=C(Nc1c(Cl)cccc1Cl)c1cccc2c1C(=O)N(C1CCCCC1)C2	none
CCn1nc(-c2cccs2)nc2c(=O)n(C)c(=O)nc1-2	Cruzain Triton 2.2µM, Cruzain inh noDet 2µM
CCOc1ccc2noc3c2c1C(=O)c1ccccc1-3	none
COc1ccc(C2C(=O)N(C3CCC(C)CC3)CC(=O)N2CCc2ccccc2)cc1OC (stereo unspecified)	none
CC(C)Sc1cc(N2CCOCC2)nc(-c2ccccc2)n1	none
CC1=C(c2ccc(C)cc2)S(=O)(=O)N(Cc2ccc(C(=O)Nc3ccc(C)c(F)c3)cc2)C1=O	Cruzain inh noDet 20µM

High-throughput results as filed in PubChem.
